Spn MK inh – S. pneumoniae MK inhibitors, primary screen, biochemical, PK/LDH-coupled NADH absorbance; purified MK, PK/LDH-coupled NADH absorbance 340 nm; inhibition, % at 10 µM; 65,000 tested, 0.48% active; AID 555, 2006;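 active = ranked among the strongest by inhibition in the single 10 µM screen, a fixed top-ranked set picked for dose follow-up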
Autofluor 339 – intrinsic fluorescence of library compounds, ex339/em460 – biochemical, MLSMR library, data from DPM-DC assay, artefact control, profiling panel; fluorescence fold increase at 10 µM; compound autofluorescence, ex339/em460 nm, NADH buffer; stronger effect = higher value; 1 = no-compound wells, NADH background; AID 709, 2007; 65,000 tested, 5.5% active;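 active = at 10 µM, mean starting fluorescence two-fold or more over control wells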;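 note: signal is the first read of a kinetic run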
DPM-DC inhibit – S. pneumoniae DPM-DC inhibitors, primary screen, biochemical, PK/LDH-coupled NADH fluorescence. AID 556, 2006. diphosphomevalonate decarboxylase (Streptococcus pneumoniae D39). purified DPM-DC. 65,000 tested, 0.49% active. calls only at 10 µM;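 active = the 320 compounds with the highest percent inhibition in the single-dose primary screen, excluding strongly autofluorescent ones, cut at about 32% in these data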;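 note: kinetic rate of NADH fluorescence loss reporting ADP formed by the decarboxylase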
NADH enzymes – inhibitors of PK/LDH coupling enzymes, profiling panel, artefact control, biochemical, MLSMR library | AID 774, 2007 | 65,000 tested, 0.02% active | coupled PK/LDH NADH assays, four targets | IC50, µM (top dose mostly 10 µM), without a hit: at the top dose inhibition;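 active = single-dose screening hits from any of four coupled enzyme assays that gave an IC50 when retested across doses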;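 note: the DPM-DC format reads NADH fluorescence rather than 340 nm absorbance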
Spn PMK inh – S. pneumoniae PMK inhibitors, primary screen, biochemical, mevalonate pathway, pilot trial included; phosphomevalonate kinase (Streptococcus pneumoniae D39); purified PMK, PK/LDH-coupled NADH absorbance 340 nm; inhibition, % at 10 µM; 65,000 tested, 0.49% active; AID 539, 2006;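 active = top-ranked compounds by inhibition in the single 10 µM screen, taking a fixed number of the strongest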;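 note: 0% = full reaction with DMSO carrier and 100% = background rate without enzyme reaction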
Abs 340nm – compound light absorbance at 340 nm, profiling panel, artefact control, biochemical, MLSMR library, data from PS, PMK, MK assays; compound absorbance at 340 nm, fold over control; fold change at 10 µM; 65,000 tested, under 10 active;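 active = at 10 µM dose, initial 340 nm absorbance at least 2 fold that of control wells; inactive = change under 2 fold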;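 note: initial absorbance extrapolated from kinetic A340 decline of NADH oxidation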
* hit, by the source's call; i = inactive; . = no result shown; + = active, no number; [ ] = remark or other dose. Shown are actives, neighbours in structure and some others; about 6.8% of the full set was active somewhere.

SMILES	Spn MK inh	Autofluor 339	DPM-DC inhibit	NADH enzymes	Spn PMK inh	Abs 340nm
Cc1nc2nc(-c3cccs3)cn2nc1C	11	3.7*	.	12%	13	1
O=C1CC(N2CCN(c3nc4ccccc4s3)CC2)C(=O)N1Cc1cccs1 (stereo not given)	5	1.1	i	3%	3	1.1
Nc1cc(C(=O)O)ccc1Nc1ccccc1	5	1.8	+	10%	10	1
Cn1c(NC(=O)c2ccco2)c(-c2ccccc2)c(=O)c2ccccc21	10	0.94	i	9%	8	1.1
COC(=O)C1=CNC=C(C(=O)OC)C1c1ccc(Cl)cc1	3	3.8*	.	2%	0	1.1
CC(Oc1ccccc1)C(=O)Nc1ccc(S(=O)(=O)NCC2CCCO2)cc1 (stereo not given)	10	1.1	i	2%	7	1
O=C(CCn1c(=O)c2ccccc2n(Cc2cc(=O)n3ccccc3n2)c1=O)NCc1ccco1	0	2.2*	i	5%	14	1.1
O=C(Nc1ccon1)c1cccc(S(=O)(=O)N2CCCC2)c1	7	1	i	1%	2	1
CCOC(=O)c1cc2c(=O)n3ccccc3nc2n(CCCOC)c1=NC(C)=O	7	2.4*	.	3%	0	1
COC(=O)C1=C(NC(=O)c2ccc(C)c(C)c2)CCS1	0	2.7*	i	5%	16	1
Cc1nc2ccc(C(=O)O)cc2c2c1CC(C)S2 (stereo not given)	9	3*	.	2%	3	1
CCOC(=O)N1CCC(NC(=O)Cn2c3ccccc3c3cn[nH]c(=O)c32)CC1	0	1.2	i	5%	15	1
CN(C)C(=O)COc1ccc2cc(-c3ccccc3)c(=O)oc2c1	7	3*	.	4%	7	1.1
CCOc1ccc2cc(C#N)c(SCC(=O)N3CCOCC3)nc2c1	11	2.7*	.	3%	3	1
COC(=O)c1ccc(C(=O)OC)c(NC(=O)c2cnc3n(c2=O)CCS3)c1	1	2.4*	i	9%	10	1.1
Cn1c(=O)cc(OCC(=O)N2CCC(N3CCCCC3)CC2)c2ccccc21	0	1.1	i	2%	5	1.1
COC(=O)c1[nH]c2ccc(C)cc2c1NC(=O)Nc1ccccc1OC	10	2.6*	i	10%	10	1.1
COc1ccc(CC(=O)Nc2cc(Cl)ccc2O)cc1	5	1	i	3%	7	0.98
Cc1ccc(-c2noc(-c3cccs3)n2)cc1	4	1.1	i	1%	0	1.1
O=C1c2ccccc2C(=O)N1CSc1ncccn1	7	1.1	i	6%	10	1.1
COc1cc2nc(N3CCN(C(=O)C4CCCO4)CC3)nc(N)c2cc1OC (stereo not given)	3	3.9*	.	6%	9	1.1
Cc1nn(-c2ccccc2)c2sc(C(=O)n3cccn3)cc12	6	2.2*	.	9%	11	1.1
Cc1cccc2cc3c(N)c(C(=O)N4CCOCC4)sc3nc12	15	1.1	i	8%	9	1.1
CN1CCN(Cc2nc3c(c(=O)n(C)c(=O)n3C)n2Cc2ccccc2Cl)CC1	5	1	i	2%	2	0.98
CCC(=O)Nc1ccc2c(c1)C(=O)N(C1CCCCC1)C2=O	1	3.9*	.	4%	7	1.1
SMILES	Spn MK inh	Autofluor 339	DPM-DC inhibit	NADH enzymes	Spn PMK inh	Abs 340nm
Brc1c(CSc2nc3ccccc3o2)nc2ncccn12	10	5*	.	10%	9	1
CCOC(=O)c1nc(N2CCN(C(=O)OCC)CC2)c2c3c(sc2n1)CCCC3	0	3.7*	.	6%	12	1.1
CCCn1nnc(NC(=O)COc2ccc(C3CCCCC3)cc2)n1	6	1.1	i	4%	6	1
Cc1ccc(-c2noc(C3CCCN(C(=O)C4CCCCC4)C3)n2)o1 (stereo not given)	0	1.1	i	7%	21	1
COC(=O)c1cc2occc2n1CC(=O)Nc1ccc(OC)c(OC)c1OC	22	1	+	35%	0	1
COc1ccc(C(=O)NCCCn2ccnc2)cc1	9	1.1	i	3%	0	1
Cc1sc2ncnc(Sc3nnc4sc5ccccc5n34)c2c1C	3	1.2	i	5%	13	1
Cc1ccc2nc3c(cc(C(=O)NCC4CCCO4)n3C)c(=O)n2c1 (stereo not given)	0	3*	.	1%	8	1
Cc1c(C)c2cc(Cl)c(O)c(CN3CCCC(C)C3)c2oc1=O (stereo not given)	2	2.4*	.	4%	6	1.1
Cc1ccccc1-n1c(SCc2c(C)noc2C)nnc1-c1c[nH]c2ccccc12	2	1.1	i	1%	0	1
Cc1cccn2c(=O)c3cc(C(=O)NCCN4CCOCC4)c(=N)n(CCc4ccccc4)c3nc12	0	2.3*	.	0%	0	1.1
Nc1c(C(=O)Nc2ccc(F)cc2)sc2nc(-c3ccco3)ccc12	5	3.8*	.	3%	0	1.1
Cc1cc2ccccc2c(=O)[nH]1	0	1.7	i	6%	11	1.1
O=C(Nc1ccc(-c2nnc(-c3ccccc3)o2)cc1)C(F)(F)F	4	1.7	i	7%	0	1.1
CN1C(=O)c2ccccc2N(C)C1c1ccc2c(c1)OCO2 (stereo not given)	8	3.9*	.	8%	7	0.98
O=c1c2ccccc2c2ccccc2c(=O)n1Cc1ccco1	11	1.1	i	7%	2	1
Cc1cc2oc(=O)cc(COC(=O)c3cccc(N(C)C)c3)c2cc1C	3	2.1*	.	5%	7	1.1
Cc1ccc2[nH]c3c(=O)n(CCCN4CCOCC4)cnc3c2c1	10	2.7*	i	12%	0	1.1
O=C(c1cnn2c(C(F)F)cc(-c3ccccc3)nc12)N1CCSCC1	11	1.2	i	7%	7	1.1
CCCC(=O)Nc1cc(-c2cn3cccnc3n2)ccc1OC	0	4.5*	.	7%	13	1.1
CCCCC(=O)Nc1ccc(C(=O)NCC(=O)OC)cc1	12	1.1	i	7%	6	1
